Out of some 48,000 compounds screened, about 13,000 (27%) showed an effect of 50% or more. This is one part of the list.
System: Wolbachia pipientis
Experiment: Anti-Wolbachia Cell-Based Screen
Assay type: functional
Parameters: scale not given: in the data most compounds retested in dose-response had high values
Conditions: 5 µM

| SMILES | Percent Effect |
| --- | --- |
| CC(C)OCc1cccc(NC(=O)N2CCCC(CCC(N)=O)C2)c1 (configuration not stated) | -9.131% |
| Cc1nccn1C1CCCN(C(=O)c2ccc3nncn3c2)C1 (configuration not stated) | 98.97% |
| COc1cccc(CN(C)C(C)c2ccon2)c1OCCn1ccnc1 (configuration not stated) | 6.714% |
| CN(C(=O)NCc1ccncc1)C1CCN(c2ccccc2)C1=O (configuration not stated) | -1.353% |
| CC(C)CCNC(=O)c1ccc(-c2ccco2)[nH]c1=O | 11.73% |
| CC(OCC1CC1)C(=O)N1CCCN(c2ncccc2C#N)CC1 (configuration not stated) | 0.6677% |
| COCCN(Cc1cccs1)c1nc(CCN)nc2ccccc12 | 106.1% |
| CCOC(=O)c1sc2ccsc2c1CN.Cl | -6.159% |
| CC(=O)NCc1ccc(C(=O)N2CCCC2c2c(C)nn(C)c2C)o1 (configuration not stated) | 97.07% |
| COCCC1(CNC(=O)NCC2CN(C)CCN2C)CCC1 (configuration not stated) | -22.96% |
| CC(Cn1cccn1)NC(=O)NCCc1ccc(Cl)s1 (configuration not stated) | 2.539% |
| COC(=O)c1cccc(S(=O)(=O)N2CSCC2C(=O)N(C)C2CC2)c1 (configuration not stated) | -20.06% |
| CCNC(=O)CS(=O)(=O)NC1CCC(C)CC1 (configuration not stated) | 91.13% |
| CC(C)COC(=O)N1CCCN(C(=O)c2ccnc(N(C)C)c2)CC1 | 6.425% |
| CC(=O)NCc1ccc(S(=O)(=O)NC(=O)c2ccc3c(c2)COC3)s1 | -2.938% |
| Cc1csc2ncc(-c3ccnc(N4CCCC[C@@H]4CO)n3)c(=O)n12 | 6.094% |
| COCCN1CCC(Cc2cncc(-c3ccc(C(=O)O)cc3)n2)C1 (configuration not stated) | -8.312% |
| Cc1ccc(C2CCCN2S(=O)(=O)N(C)Cc2cnn(C)c2)o1 (configuration not stated) | 13.71% |
| Cc1ccccc1CSc1nc(N)cc(N2CCC(CC(N)=O)CC2)n1 | 7.144% |
| O=C(c1ccno1)N1C[C@@H](F)[C@@H](OCc2nc3ccccc3o2)C1 | 6.473% |
| COc1cccc(C(=O)N2CCCC2c2ncc3c(n2)CCN(C)C3)c1 (configuration not stated) | 114.1% |
| Cl.O=C(Cn1c(-c2ccco2)cc2cccnc21)N1CCCC1 | 109.6% |

| SMILES | Percent Effect |
| --- | --- |
| O=C(c1cn(CCN2CCCCC2)nn1)N1CCCCO1 | -10.33% |
| Cc1ccc(-n2cc(C)cn2)c(NC(=O)NC2(C)CCOC2)c1 (configuration not stated) | 1.139% |
| CSCCC(NC(=O)c1ccc2ccccc2n1)C(=O)NC1CC1 (configuration not stated) | 3.734% |
| Cc1cccc(CN2C(=O)CCC23CCN(C(=O)NC(C)C)CC3)n1.O=C(O)C(F)(F)F | 107.8% |
| Cn1c(=O)n(C)c2nc(Br)c(CC(=O)c3ccccc3)n2c1=O | 113.8% |
| Cc1c(C(=O)N2CCSCC2)sc2nc(C(F)(F)F)ccc12 | -6% |
| Cc1cc(C(=O)N2CCCC(C)C2)ccc1NCC(=O)N1CCOCC1 (configuration not stated) | 106.6% |
| Cc1cc(CN2CCOC(CN(C)C)C2)no1 (configuration not stated) | -11.72% |
| CCN(CC)S(=O)(=O)N1CCCC1c1nnc2n1CCN(C)CC2 (configuration not stated) | 109.2% |
| Cc1nc(N(C)C)ncc1C(=O)NCCCn1nccc1C1CC1 | -2.183% |
| CC(C(=O)N1CCCCCC1)N1CCN(Cc2nccn2C)CC1 (configuration not stated) | 103.6% |
| COc1cc(C)ccc1C(=O)N1C[C@@H](CN(C)CCO)[C@@H](CO)C1 | -2.888% |
| CCCN(C(=O)c1ccc(-n2ccnn2)cc1)c1cccnc1 | -3.595% |
| Cc1ccc(C)c(-c2csc(N)c2C#N)c1 | -0.8217% |
| CC(C)n1ccnc1C1CCN(Cc2ccc(Cl)s2)CC1 | -8.213% |
| CC(NC(=O)c1cc(C(C)C)[nH]n1)C(=O)Nc1ccccc1 (configuration not stated) | -6.667% |
| O=C(c1[nH]nc(C2CC2)c1Cl)N1CCN(C2CC2)C(=O)C1 | -4.23% |
| CN(C(=O)CSc1ncc[nH]1)C1CC1 | 109.9% |
| COCc1nc(NCC2CCS(=O)(=O)C2)c2cnn(C)c2n1 (configuration not stated) | 14.43% |
| Cc1nc(N2CCCC2)nc(C)c1NS(C)(=O)=O | 5.529% |
| CCc1cc(C(=O)NCC2CCN(Cc3ccncc3)CC2)on1 | 4.058% |
| CCc1ccsc1C(=O)N(C)CCc1ccncc1 | 33.97% |

| SMILES | Percent Effect |
| --- | --- |
| CN(C)S(=O)(=O)N1C[C@@H]2CN(Cc3ccoc3)CCO[C@@H]2C1.O=C(O)C(F)(F)F | -19.85% |
| CC(NC(=O)N(C)Cc1ccsc1)c1ccc2c(c1)NC(=O)CO2 (configuration not stated) | -9.283% |
| N#Cc1cc(NC(=O)c2ccncc2)ccc1N1CCC(O)CC1 | -6.115% |
| O=C(OCc1ccccc1)c1cccc(NC(=O)C2COCCO2)c1 (configuration not stated) | -10.37% |
| Cn1c(=O)c2cc(C(=O)NCCc3ccccc3)ccc2n(C)c1=O | 97.39% |
| COCc1ncc(-c2nccn2CCS(C)(=O)=O)cn1 | 120.2% |
| CC(=O)c1cc(CC(=O)NCc2ccc(F)cc2)cs1 | -15.8% |
| Cc1ccc(CN2CCNC(C(=O)NC3CC3)C2)cc1C (configuration not stated) | 34.83% |
| Cc1ccsc1-c1nnc(C2CCN(Cc3ccc(F)cc3)CC2)o1 | -8.577% |
| Cc1ncc2c(n1)CN(Cc1ncc(C(C)(C)C)o1)CC2 | 13.07% |
| Cc1ccccc1C(C)NC(=O)CN1CCN(Cc2ccc(Cl)s2)CC1 (configuration not stated) | -0.8834% |
| Cc1ccc(N[C@@H]2CN(Cc3cc(C)on3)C[C@@H]3CCCO[C@@H]32)nn1.O=C(O)C(F)(F)F.O=C(O)C(F)(F)F | 92.65% |
| CCOc1cc(CNC(=O)N2CCC(Cc3cnn(C)c3)C2)ccn1 (configuration not stated) | 0.1866% |
| CNC(=O)NCC(=O)N(C)C(c1ccc(Cl)cc1)c1cccnc1 (configuration not stated) | 108.8% |
| CC(=O)N1CCCC(C(=O)N2CCN(Cc3cc(C)on3)CC2)C1 (configuration not stated) | 8.609% |
| CC(C)OC[C@H]1CCC[C@]12CN(S(=O)(=O)c1cn(C)cn1)CCO2 | 110% |
| COCC(=O)N1CCN(S(=O)(=O)c2ccccc2)[C@H]2CS(=O)(=O)C[C@H]21 | 117.3% |
| CC(NC(=O)c1cc(N2CCNC2=O)ccc1F)c1ccc(F)cc1 (configuration not stated) | -0.5858% |
| CN(C)C(=O)c1cccc(NC(=O)N(CCO)Cc2ccsc2)c1 | 5.648% |
| Cc1cc(CN(C)C(=O)c2ccnc(N(C)C)c2)no1 | -7.552% |
| Cc1c[nH]nc1C1CCCN(c2cnccn2)C1 (configuration not stated) | 152.5% |
| CN(Cc1cccnc1N)Cc1cccc2ncccc12 | 108.3% |

| SMILES | Percent Effect |
| --- | --- |
| CN(C)C(C(=O)NCC1(N(C)C)CCOCC1)c1ccccc1F (configuration not stated) | -12.63% |
| Cc1ccc(F)cc1C(=O)N1C[C@@H](CN2CCOCC2)[C@@H](CO)C1 | -1.252% |
| CS(=O)(=O)CCSCc1ccc(Br)c(F)c1 | -8.514% |
| CS(=O)(=O)NCCNC(=O)C1(c2cccc(Cl)c2)CC1 | 8.855% |
| CN(CCO)Cc1nnc(C2CCN(C(=O)c3cc[nH]c3)CC2)n1C | -143.4% |
| Cn1cnc2cc(C(=O)N3CCN(CCO)[C@@H]4CS(=O)(=O)C[C@@H]43)ccc21 | -4.245% |
| Cn1ncc2c(N3CCN4CCCCC4C3)nc(C3CCCC3)nc21 (configuration not stated) | 111.9% |
| CC1CN(C(=O)CCc2cc(Br)cs2)CCO1 (configuration not stated) | -0.4778% |
| OC1(CNCCSc2ccccn2)CCCNC1 (configuration not stated) | -44.86% |
| Cc1cc(C)cc(Nc2nc(C)cc(=O)n2CC(=O)NC(C)C)c1 | 102.2% |
| Cc1cc(N2CCC(NC(=O)CCc3ccco3)CC2)nc(C)n1 | 7.107% |
| CC(C)Cn1cnnc1C1CCCN1C(=O)c1cc2ccccn2c1 (configuration not stated) | -13.41% |
| CC1CCN(CCCNC(=O)C2CCCCC2)CC1 | 13.42% |
| CCCc1nc(C)cc(N2CCNC(C(=O)Nc3ccc(C)nc3)C2)n1 (configuration not stated) | -5.575% |
| CS(=O)(=O)N1C[C@@H]2CC[C@H](C1)N(C(=O)CCc1n[nH]c3c1CCCC3)C2 | -4.237% |
| CCc1c(C)nc(SCc2ccccn2)[nH]c1=O | 110.7% |
| O=S(=O)(NCCN1CC=CC1)c1cncc(Cl)c1 | -9.615% |
| COc1ccc2c(c1)CC(NCc1cccc(CO)c1)CC2 (configuration not stated) | -7.175% |
| CC(C)(C(=O)N1CCC(C(N)=O)C1)c1ccccc1F (configuration not stated) | 2.701% |
| COc1ccc(CN2CCc3ncnc(C4CCOC4)c3CC2)cc1.O=C(O)C(F)(F)F (configuration not stated) | -16.69% |
| CC(C)NC(=O)N1CCOC2(CCCN(c3ncccc3F)C2)C1.O=C(O)C(F)(F)F (configuration not stated) | 108.5% |
| O=C(NC1CC1)N1C[C@@H]2CCN(C(=O)c3cscn3)[C@@H]2C1 | 121.3% |

| SMILES | Percent Effect |
| --- | --- |
| CCc1nccn1CCC(=O)N1CCN(c2ccccc2C)CC1C (configuration not stated) | 0.5766% |
| Cc1cc(N2CCC(c3nnc(CN(C)C)n3C3CC3)CC2)ccn1 | 1.365% |
| COc1cccc(-c2cnnc(N(C)CCC3CCCCO3)n2)c1 (configuration not stated) | -7.888% |
| CC(C#N)CN(C)Cc1c(Cl)ccc2cccnc12 (configuration not stated) | 4.156% |
| Cc1cc(C)c2c(OCC(=O)NC(C)C)nn(C)c2n1 | -14.3% |
| CN(CCC(C)(C)O)C(=O)C1CCC(=O)N(Cc2ccc(Cl)cc2)C1 (configuration not stated) | -7.945% |
| COc1cccc2c1N(Cc1noc(C(C)(C)C)n1)CCC2 | 5.292% |
| COc1ncc(CN2CCOC(C)(C(=O)N3CCOCC3)C2)cn1 (configuration not stated) | 124.6% |
| Cc1cc(F)c(S(=O)(=O)NCCCN2CCC(O)CC2)cc1F | 7.324% |
| Cc1noc(C(C)C)c1C(=O)NCCC(=O)N1CCCCC1 | 90.26% |
| CC(C)c1cc(C(=O)N2CCN(c3ccncc3)CC2)n(C)n1 | 12.18% |
| CC(C)CN1CCc2[nH]cnc2C12CCN(C(=O)c1ccnn1C)CC2 | -2.92% |
| CN(CCNc1ncc2c(n1)CCN2c1ccccc1)S(C)(=O)=O | 7.395% |
| Cc1cc(CN(C)Cc2ccccc2N2CCCCC2)n[nH]1 | 185.5% |
| NC(=O)C1=NC2=NS(=O)(=O)c3ccccc3N2N1Cc1ccc(Cl)cc1 | 1.46% |
| Cc1cncc(C(=O)N2C[C@@H]3CN(S(C)(=O)=O)CCO[C@@H]3C2)c1.O=C(O)C(F)(F)F | 122.6% |
| COCc1nc2cc(NCc3nc(C)cs3)ccc2o1 | 14.28% |
| CN1C(=O)CC(C(=O)O)C12CCN(Cc1ccc(F)c(Cl)c1)CC2 (configuration not stated) | 19.25% |
| CC(C(=O)Nc1cccc(N2CCCCC2)c1)n1cncn1 (configuration not stated) | 4.529% |
